Assay results as given in PubChem BioAssay (NCI).
Compounds without any hit were thinned out: in the full panel of roughly 79,000, 15% have a hit. Values without a mark were called inactive. Active and inactive are the calls of the source. No stated cut-off is given here; in the data, active means growth inhibition above about 70%; inactive means the rest.

Experiments:
[1] = NCI Yeast Anticancer Drug Screen. Data for the rad50 strain (AID 155);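 further: 0% = growth of vehicle-only cultures of the same strain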; settings: S. cerevisiae rad50 strain growth inhibition, stronger effect = higher value
How it was run: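 Vehicle-treated cultures provide the reference for the growth inhibition reported for compound-exposed, repair-deficient yeast.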

[2] = NCI Yeast Anticancer Drug Screen. Data for the mec2-1 strain (AID 157); settings: S. cerevisiae mec2-1 strain, stronger effect = higher value
How it was run: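 Cells of the genetically defined mec2-1 yeast strain are incubated with test compound. Inhibition of growth is calculated against vehicle-treated controls.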

[3] = NCI Yeast Anticancer Drug Screen. Data for the sgs1 mgt1 strain (AID 161);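 further: 0% = growth of cultures given vehicle only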; settings: S. cerevisiae sgs1 mgt1 strain, stronger effect = higher value
How it was run: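 Test agents were incubated with a DNA-repair-mutant yeast strain. Growth was then read and compared against vehicle-treated controls.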

[4] = NCI Yeast Anticancer Drug Screen. Data for the cln2 rad14 strain (AID 165);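 further: 0% = growth equal to vehicle treated cultures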; settings: S. cerevisiae cln2 rad14 strain, stronger effect = higher value
How it was run: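 The screen exposed genetically defined yeast (cln2 rad14) to test compounds and scored growth inhibition relative to vehicle-treated controls.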

[5] = NCI Yeast Anticancer Drug Screen. Data for the bub3 strain (AID 167); settings: S. cerevisiae bub3 mutant strain, stronger effect = higher value
How it was run: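 Mutant yeast screening strain plus compound; vehicle-treated cultures serve as the 0% inhibition reference.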

[6] = NCI Yeast Anticancer Drug Screen. Data for the mlh1 rad18 strain (AID 175); settings: S. cerevisiae mlh1 rad18 strain growth inhibition, stronger effect = higher value
How it was run: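 Compound-treated yeast growth, normalised to vehicle controls. Strain bears defined DNA repair mutations.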

[7] = at 5.0 µM (retest, dose inferred, filed as 0.5)
[8] = at 50.0 µM (retest, dose inferred, filed as 5.0)

SMILES | growth inhibition [1, 7] [%] | growth inhibition [1, 8] | growth inhibition ([1]; at 50.0 µM) | growth inhibition [2, 7] [%] | growth inhibition [2, 8] | growth inhibition ([2]; at 50.0 µM) | growth inhibition [3, 7] | growth inhibition [3, 8] | growth inhibition ([3]; at 50.0 µM) | growth inhibition [4, 7] [%] | growth inhibition [4, 8] | growth inhibition ([4]; at 50.0 µM) | growth inhibition [5, 7] [%] | growth inhibition [5, 8] | growth inhibition ([5]; at 50.0 µM) | growth inhibition [6, 7] | growth inhibition [6, 8] | growth inhibition ([6]; at 50.0 µM)
ClC(Cl)=C1C(=C(Cl)Cl)C(Cl)(Cl)C1(Cl)Cl | 51 | 98% (active) | 88.2% (active) | 14 | 99% (active) | 92.6% (active) | 70% (active) | 99% (active) | 92% (active) | 55 | 97% (active) | 92.7% (active) | 56 | 98% (active) | 91.2% (active) | 74% (active) | 98% (active) | 88.2% (active)
O=C(C[N+]12CN3CN(CN(C3)C1)C2)c1ccc(Cl)cc1Cl | -2 | -4% | 99.3% (active) | 9 | 5% | 99.5% (active) | -20% | -4% | 99.4% (active) | -1 | -6% | 99.2% (active) | 0 | -2% | 99.3% (active) | -12% | -26% | 99.4% (active)
Oc1ccccc1C(Sc1nc2ccccc2s1)Sc1nc2ccccc2s1 | 4 | 97% (active) | 97.3% (active) | 16 | 97% (active) | 95.8% (active) | 19% | 97% (active) | 97.2% (active) | -1 | 93% (active) | 72% (active) | -3 | 97% (active) | 91% (active) | 3% | 98% (active) | 90% (active)
COc1ccc2c(c1)[n+]([O-])c(S(=O)(=O)c1ccc(C)cc1)c(N)[n+]2[O-] | 4 | 80% (active) | 99.2% (active) | 18 | 80% (active) | 98.8% (active) | 35% | 96% (active) | 96% (active) | 16 | 66% | 99% (active) | 50 | 96% (active) | 99% (active) | 36% | 95% (active) | 99% (active)
CC(=O)Oc1c2c(c(OC(C)=O)c3c1n(C(C)=O)c1ccccc1n3C(C)=O)n(C(C)=O)c1ccccc1n2C(C)=O | 50 | 50% | 78.2% (active) | 42 | 42% | 74.8% (active) | 34% | 34% | 79.7% (active) | 26 | 26% | 62.5% | 44 | 44% | 69.8% | 51% | 51% | 69.7%
COc1ccc(C(c2cc3c(cc2O)OCO3)N2CCCC2)c(OC)c1 (stereo not drawn) | 10 | 96% (active) | 98.5% (active) | 0 | 97% (active) | 98.2% (active) | 0% | 97% (active) | 98.8% (active) | -15 | 76% (active) | 61.2% | 5 | 99% (active) | 97.8% (active) | -3% | 97% (active) | 96% (active)
